Results taken from ChEMBL document CHEMBL2218924, “A broad activity screen in support of a chemogenomic map for kinase signalling research and drug discovery” (Biochem J, 2013).

Legend:
[1] = molecular target: T1, Protein kinase C epsilon type (Homo sapiens) (UniProt Q02156); settings: at 1 µM
T1 sequence (whole entry): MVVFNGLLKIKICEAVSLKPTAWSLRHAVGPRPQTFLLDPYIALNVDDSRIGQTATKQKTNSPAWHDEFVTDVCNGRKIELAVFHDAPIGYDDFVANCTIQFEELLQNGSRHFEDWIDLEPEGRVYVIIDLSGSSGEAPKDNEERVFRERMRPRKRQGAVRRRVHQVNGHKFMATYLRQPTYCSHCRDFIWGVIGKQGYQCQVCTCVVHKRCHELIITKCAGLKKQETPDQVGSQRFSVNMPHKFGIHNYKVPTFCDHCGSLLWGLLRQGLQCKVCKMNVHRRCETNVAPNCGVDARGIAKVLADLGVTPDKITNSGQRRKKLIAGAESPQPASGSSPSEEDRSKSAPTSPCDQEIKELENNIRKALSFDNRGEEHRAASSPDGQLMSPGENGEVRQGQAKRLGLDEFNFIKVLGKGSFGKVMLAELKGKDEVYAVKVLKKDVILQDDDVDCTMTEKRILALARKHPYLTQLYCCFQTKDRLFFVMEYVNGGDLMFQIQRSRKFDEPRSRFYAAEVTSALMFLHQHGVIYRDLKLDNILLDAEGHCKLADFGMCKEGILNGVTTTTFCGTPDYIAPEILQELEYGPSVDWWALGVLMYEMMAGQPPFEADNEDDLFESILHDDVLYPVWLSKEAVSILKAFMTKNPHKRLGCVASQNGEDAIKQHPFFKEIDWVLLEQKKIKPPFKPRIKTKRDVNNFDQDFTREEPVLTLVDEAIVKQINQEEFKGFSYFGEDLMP

[2] = molecular target: T1, Protein kinase C epsilon type (Homo sapiens); settings: at 10 µM

| Compound | residual activity [1] [%] | residual activity [2] [%] |
| --- | --- | --- |
| CC(C)[C@H](CO)Nc1nc(Nc2cc(N)cc(Cl)c2)c2ncn(C(C)C)c2n1 | 100 | 98 |
| Nc1ncnc2[nH]nc(Nc3ccc(F)cc3)c12 | 123 | 112 |
| Oc1cccc(-c2nc(N3CCOCC3)c3oc4ncccc4c3n2)c1 | 91 | 99 |
| CC(C)(C)n1nc(Cc2cccc3ccccc23)c2c(N)ncnc21 | 91 | 100 |
| NCCNc1ncc(C(N)=O)c(Nc2cccc(C(F)(F)F)c2)n1 | 77 | 62 |
| O=c1cc(N2CCNCC2)oc2c(-c3ccccc3)cccc12 | 93 | 98 |
| COc1ccc2c(c1)c(C1=C(c3c[nH]c4ccccc34)C(=O)NC1=O)cn2CCCN(C)C | 3 | 0 |
| COc1ccc(Cl)cc1NC(=O)Nc1cc(C)nc2ccccc12 | 82 | 97 |
| Cc1cc(C)c(/C=C2\C(=O)Nc3ccccc32)[nH]1 | 82 |  |
| O=S(=O)(c1cccc2cnccc12)N1CCCNCC1 |  | 69 |
| CSc1nc(-c2ccc(F)cc2)c(-c2ccnc(NC(C)c3ccccc3)c2)[nH]1 (stereo not drawn) | 125 | 101 |
| CCOC(=O)c1c(C)[nH]c(/C=C2\C(=O)Nc3ccccc32)c1C | 83 | 88 |
| COc1ccc(-c2cnc3c(-c4ccsc4)cnn3c2)cc1 | 86 | 100 |
| Cn1sc(=O)n(Cc2ccccc2)c1=O | 88 | 11 |
| O=c1cc(N2CCOCC2)oc2c1ccc1ccccc12 | 87 | 87 |
| O=C1NC(=O)c2c1c1c3ccccc3[nH]c1n1cncc21 | 105 | 94 |
| CCCC(=O)Oc1ccc2[nH]c(C(=O)c3cc4ccccc4[nH]3)cc2c1 | 85 | 93 |
| CC(C)N(CCC(=O)c1ccc2ccccc2c1)Cc1ccccc1 | 83 |  |
